Giardia killer = Small Molecules that selectively kill Giardia lamblia: qHTS. 340,000 tested, 0.15% active. activity change, % at 7.66 µM, hits read low. Giardia lamblia trophozoite viability; in the data active = activity change below about -80%; inconclusive = between about -30% and that limit;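 also: parasites exposed to compound for two days anaerobically before the ATP read; % is scaled to controls: 0 for no effect and ±100 for the full control effect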
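Luminescence from cellular ATP indicates surviving trophozoites (100 cells/well) following 48 hrs anaerobic compound treatment at 37 deg C; signal develops 15-30 min at room temperature.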
HT1080 IDH1KD tx = qHTS for induction of synthetic lethality in tumor cells producing 2HG: qHTS for the HT-1080-IDH1KD cell line | HT-1080 IDH1 knockdown viability, ATP luminescence, 48 h | Potency, µM (series often up to 46.1 µM), inactives show top-dose activity, negative = toxicity, usual class: cytotoxic | 360,000 tested, 2% active;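 also: potency is read from the fitted curve at half-maximal effect; 0% = DMSO wells and -100% = cell-free medium wells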
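Cytotoxicity counter-line: IDH1KD HT-1080, 48 h, CellTiter-Glo. Curves classed by r2, magnitude and activity.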
HepG2 viability = qHTS for Inhibitors of TGF-b: Cytotox Counterscreen; 410,000 tested, 0.76% active; Potency, µM (highest dose often 46.1 µM), for the others: at the top dose activity change, negative = cytotoxicity, actives largely listed as cytotoxic; HepG2 CAGA-GFP viability, ATP luminescence, 18 h; also: potency is read from the fitted curve at half-maximal effect
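CellTiter-Glo luminescence gave cytotoxicity after 18 hours at 37 degrees C. The cells were HepG2 CAGA-GFP in 1% FBS DMEM, stimulated with 500 pg/mL TGF-beta after compound addition. %Activity was normalised to no-cell wells (complete cell-killing) and DMSO (no toxicity), and curves were fitted and classified.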
TGFb SMAD3 inh = qHTS for Inhibitors of TGF-b; HepG2 CAGA-GFP TGF-b/SMAD3 reporter, GFP fluorescence, 18 h; TGF-beta stimulated, 500 pg/mL final; 410,000 tested, 1.2% active; Potency, µM (titrated, usually from 46.1 µM), for the others: top-dose activity, negative = inhibition, most hits filed as inhibitors; also: potency is read from the fitted curve at half-maximal effect; % is scaled to controls: 0 for no effect and ±100 for the full control effect; nearly all actives have a fitted effect of over 65% in size
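Cell-based qHTS in HEPG2 carrying a CAGA-GFP Smad reporter; compounds added before 500 pg/mL final TGF-beta, 18 h incubation at 37 degrees C, GFP fluorescence quantified per cell by imaging cytometry.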
HT1080-NT tox = qHTS for induction of synthetic lethality in tumor cells producing 2HG: qHTS for the HT-1080-NT fibrosarcoma cell line. AID 686970, 2013. 360,000 tested, 1.6% active. HT-1080-NT fibrosarcoma viability, CellTiter-Glo ATP luminescence, 48 h. Potency, µM (top dose mostly 46.1 µM), inactives show at the top dose activity, negative = less viability, actives largely listed as cytotoxic;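 also: NT is the 2HG producing partner of a matched IDH1 knockdown line; potency is read from the fitted curve at half-maximal effect; 0% = DMSO-treated cells and -100% = media-only wells without cells; nearly all actives have a fitted effect of over 55% in size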
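Viability by CellTiter-Glo luminescence after 48 h compound exposure at 37C of HT-1080-NT cells (750/well, RPMI, 5% FBS). % activity scaled between DMSO wells and medium-only wells, then curve-fitted and categorized by curve class.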
IL-1B inflam inh = qHTS for Inhibitors of Inflammasome Signaling: IL-1-beta AlphaLISA Primary Screen; AID 743279, 2014; 360,000 tested, 4.7% active; THP-1 LPS/ATP IL-1B secretion, AlphaLISA, 16 h; hits give low values; activity change, % at 57.5 µM; in the data active = activity change below about -50%; inconclusive = mostly about -30% to -49%; also: % is scaled to controls: 0 for no effect and ±100 for the full control effect
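Secreted IL-1B measured by AlphaLISA bead assay after 16 h compound exposure of THP-1 cells; compounds (final up to 57.5 uM) added 1 h before LPS (250 ng/mL) and ATP (1.25 mM) stimulation; lower signal means less secretion.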
* = called active by the depositor; ? = inconclusive; · = no result shown; [ ] = remark or other dose. Hits are enriched below; roughly 6.5% of the tested compounds scored in any of these assays. Unless noted, calls follow the shape of the dose curve; as a rule, active = well fitted curve in the direction sought with a large enough effect; inconclusive = small, poorly fitted or top-dose-only effect, or another doubt; inactive = no such curve, though single readings can be large; an effect the other way counts as inactive or inconclusive.

SMILES | Giardia killer | HT1080 IDH1KD tx | HepG2 viability | TGFb SMAD3 inh | HT1080-NT tox | IL-1B inflam inh
COc1ccc(-c2ccc(/C=C3\C(=O)N(c4ccccc4)N=C3c3ccccc3)o2)c([N+](=O)[O-])c1 | 10 | 1% | -4% | 7% | 0% | 5
CN(C)C(CNc1ccc(S(C)(=O)=O)cc1[N+](=O)[O-])c1ccccc1 (stereo not drawn) | -7 | -16% | -23% | -7% | -1% | 0
CCOc1cc(CNC(C)(C)CO)cc(Br)c1OCc1ccc(Cl)cc1Cl | 1 | 10µM* | 13µM* | ? | 11µM* | ?
CN(C)CCCn1c(N)c(S(=O)(=O)c2ccccc2)c2nc3ccccc3nc21 | -4 | -1% | -16% | 20% | -1% | -27
NC(=NCCc1c[nH]c2ccccc12)NS(=O)(=O)c1ccc(F)cc1 | -5 | -16% | 9% | 0% | -4% | -24
O=C1CC(c2ccc(Cl)cc2)CC(O)=C1C=NCCO (stereo not drawn) | -19 | 0% | 8% | -1% | 16% | 13
CN(C)CCNc1ccc(CO)c2sc3ccc(O)cc3c(=O)c12 | 6 | 16µM* | -24% | 14µM* | ? | -100*
NC(=O)c1ccsc1NC(=O)c1ccc(N2CCCC2=O)cc1 | ? | -19% | -8% | ? | -23% | -56*
COc1cc(CNC2CCCCC2OC)cc(OC)c1OC (stereo not drawn) | 5 | 2% | 0% | 7% | -8% | 8
COC(=O)CC1(CC(N)=O)SCCS1 | -9 | ? | 14µM* | ? | -4% | 29
CN(C)CCCN1c2ccc3ccccc3c2Sc2cccc(Cl)c21 | -5 | ? | -115% | ? | -20% | -96*
CCCN(C(=O)CCl)C1=CCCCC1 | -20 | ? | -18% | -1% | 10µM* | -87*
CC(CNC(=O)CCCn1c(=O)c2cccn2c2ccccc21)c1ccccc1 (stereo not drawn) | · | · | -26% | ? | · | ·
COc1ccc(N/C=C2\CCc3ccccc3C2=O)cc1 | -14 | ? | 11µM* | -30% | ? | 1
CN(Cc1cccc2cnccc12)C(=O)c1cc(COc2ccc(F)cc2F)on1 | 15 | -13% | -39% | -17% | 4% | ?
O=C(NCCN1CCCC1)c1cccc(Cl)c1 | -7 | 18% | -12% | -10% | ? | 42
COc1ccc(-c2ccc3c(c2)S(=O)(=O)c2cccc(C(=O)NC[C@@H]4CCCO4)c2C3=O)cc1OC | 1 | -15% | 0% | -2% | 2% | 4
Nc1cc2c3c(cccc3c1)C(=O)N(CCN1CCCC1)C2=O | -5 | ? | -15% | ? | 21µM* | -99*
Cc1c(C(=O)N2CCN(Cc3ccc4c(c3)OCO4)CC2)sc2ncnc(N3CCN(c4ccccc4)CC3)c12 | -6 | ? | -3% | ? | 0% | -3
O=[N+]([O-])c1ccc(N2CCN(C(=S)NC3CCCCC3)CC2)cc1 | 18 | -21% | -21% | -12% | -12% | -78*
COCCCN(C(=S)Nc1ccc(C)cc1Cl)C(C)c1ccncc1 (stereo not drawn) | 5 | -3% | 5% | 9% | 1% | -17
OCCCCNCc1ccc(OCc2ccc(Cl)cc2Cl)cc1 | 6 | ? | 10µM* | ? | ? | -101*
NS(=O)(=O)c1cccc(NC(=O)COC(=O)C2(c3cccc(F)c3)CCCC2)c1 | -8 | -12% | -16% | -5% | -11% | -53*
CC(=O)c1ccc(N2CCN(CC(O)COCc3ccco3)CC2)cc1 (stereo not drawn) | 9 | -2% | -1% | 1% | -1% | 2
COCCN(C(=O)CSc1ncn[nH]1)c1c(N)n(Cc2ccccc2)c(=O)[nH]c1=O | 4 | -3% | -17% | -8% | -8% | 29
SMILES | Giardia killer | HT1080 IDH1KD tx | HepG2 viability | TGFb SMAD3 inh | HT1080-NT tox | IL-1B inflam inh
O=C(Nc1ccccc1)C(=O)c1cn(CC(=O)N2CCCCC2)c2ccccc12 | 0 | -8% | 2% | 2% | -12% | -14
Fc1ccc(C(c2ccc(F)cc2)N2CCN(C/C=C/c3ccccc3)CC2)cc1 | -7 | ? | 6.3µM* | ? | ? | -12
CC(=O)Oc1ccccc1C(=O)NC(C)CCc1ccccc1 (stereo not drawn) | 17 | -15% | -17% | ? | -16% | -72*
CCCC(C)n1[nH]c(=O)cc1N (stereo not drawn) | -14 | 2% | -2% | -29% | 3% | 10
NC(Cc1ccc(Cl)cc1)c1csc(Nc2ccc(C(F)(F)F)cn2)n1 (stereo not drawn) | · | ? | -98% | ? | ? | -67*
COc1ccc(C(=O)NC(=S)Nc2ccc(CN3CCCCC3)cc2)cc1Cl | 12 | ? | 5% | ? | ? | -68*
CCOC(=O)/C=C/C(=O)OCC(=O)Nc1ccc(OC)c(Cl)c1 | 8 | -5% | -4% | 4% | -14% | ?
Cc1cc(N2CCC(C)CC2)nc(SCC(=O)c2ccccc2)n1 | 16 | -23% | -6% | -9% | -3% | -62*
O=C(NC(=S)Nc1ccc(CN2CCCCC2)cc1)c1ccco1 | -2 | 1% | -2% | 10% | 0% | -5
COc1cccc(NC(=O)CN(C)C(=O)CSc2nc(C)cc(C)n2)c1 | -1 | 0% | 10% | 4% | 4% | 0
CCN(CC)S(=O)(=O)c1cc(C(=O)Nc2nncs2)c(Cl)cc1Cl | -1 | ? | -1% | 18% | ? | -84*
O=C(NCc1ccncc1)C1Cc2c(-c3ccccc3Oc3ccccc3)ccnc2O1 (stereo not drawn) | · | -3% | -57% | 14µM* | ? | -59*
O=C(CCN1CCc2ccccc2C(c2ccccc2)C1)c1ccc2c(c1)OCCO2 (stereo not drawn) | -12 | ? | -110% | ? | ? | -20
O=C(CSCC(=O)c1ccccc1)Nc1ccccc1Cl | 10 | 6% | -1% | 5% | 11% | -11
O=C1NC(c2ccccc2)=C(c2nc3ccccc3s2)C(c2ccc(O)cc2)N1 (stereo not drawn) | -6 | 5.6µM* | -81% | ? | 7.9µM* | -5
